# Screening results deposited in PubChem BioAssay by National Center for Advancing Translational Sciences (NCATS).
# Pf growth 48h – inhibits P. falciparum growth in the first generation, 48 h; P. falciparum luciferase growth in erythrocytes, 48 h; Potency, µM (titrated, usually from 28.7 µM), for the others: at the top dose activity change, negative = inhibition, most hits filed as inhibitors; 310,000 compounds, 5.9% hits; note: potency is the fitted concentration of half-maximal effect; % is set by controls: 0 for no effect and ±100 for the full control effect
#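 A one-generation exposure of luciferase-tagged malaria parasites in RPMI 1640/Albumax erythrocyte culture, 37 C and 5% CO2. Inhibition is inferred from decreased luminescence after adding detection reagent.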
# Pf growth 96h – inhibits malaria parasite growth, 96 h; P. falciparum luciferase reporter growth, 96 h; Potency, µM (titrated, usually from 28.7 µM), for inactives: top-dose activity change, negative = inhibition, hits mostly inhibitors; 320,000 compounds, 6.9% hits; note: potency is the fitted concentration of half-maximal effect; % is set by controls: 0 for no effect and ±100 for the full control effect
#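 Two-generation exposure (96 h) targets delayed-death phenotype. Reporter parasites carrying integrated firefly luciferase, in red cells at 2% hematocrit and 0.05% parasitemia final, kept at 37 C, 5% CO2; luminescence loss indicates inhibition.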
# Shiga inhibitor – blocks Shiga toxin action in Vero cells; Vero cells, Shiga toxin protein synthesis inhibition reporter; inhibition, % at 38.7 µM; 290,000 compounds, 9.2% hits; AID 2315; in the data active = inhibition mostly above about 28%, no sharp cut-off; inactive = mostly below about 43%; note: 0% is about no effect
# LmPK inh – inhibitors of Leishmania mexicana pyruvate kinase; 290,000 compounds, 0.37% hits; purified LmPK, Kinase-Glo ATP luminescence, 1 h; Potency, µM (highest dose often 57.5 µM), for inactives: at the highest dose activity change, negative = inhibition, hits mostly inhibitors; Q27686; note: potency is the fitted concentration of half-maximal effect; % is set by controls: 0 for no effect and ±100 for the full control effect
# Target sequence (Q27686 whole entry, looked up): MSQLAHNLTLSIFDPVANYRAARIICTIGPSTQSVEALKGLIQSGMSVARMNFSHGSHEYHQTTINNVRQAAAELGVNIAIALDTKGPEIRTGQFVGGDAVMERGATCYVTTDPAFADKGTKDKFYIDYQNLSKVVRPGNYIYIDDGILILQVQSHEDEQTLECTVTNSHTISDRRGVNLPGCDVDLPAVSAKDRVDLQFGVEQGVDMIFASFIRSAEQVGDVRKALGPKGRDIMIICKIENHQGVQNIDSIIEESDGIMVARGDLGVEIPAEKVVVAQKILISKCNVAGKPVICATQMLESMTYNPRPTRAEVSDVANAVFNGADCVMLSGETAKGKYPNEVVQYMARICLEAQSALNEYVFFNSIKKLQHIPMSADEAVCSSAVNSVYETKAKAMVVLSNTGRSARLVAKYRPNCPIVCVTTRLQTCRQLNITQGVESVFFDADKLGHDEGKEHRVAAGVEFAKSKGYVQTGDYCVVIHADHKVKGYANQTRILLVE
#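 qHTS format; LmPK 0.1 nM; substrates PEP 0.5 mM and ADP 0.1 mM. One-hour room-temperature incubation, then coupled luciferase luminescence; 0.5 nM enzyme wells mark activation.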
# CHX counter – counter-screen for Shiga toxin inhibitors: cycloheximide protein synthesis inhibition; cell reporter, cycloheximide protein synthesis inhibition counterscreen; max response, %; 300,000 compounds, 12% hits; AID 2314; in the data active = max response mostly above about 13%, no sharp cut-off; inactive = mostly below about 14%; note: read at 38.3 µM for the half of the compounds with a filed dose; 0% is about no effect
# Starred values were filed as active, the others as inactive; ? = inconclusive; . = no result shown; [ ] = remark or other dose. Rows were chosen to be rich in hits. Some 22% of all compounds tested hit in one or more screens of this group. Unless noted, calls come from the whole dose curve; as a rule, active = well fitted inhibition curve with a large enough effect; inconclusive = small, poorly fitted or top-dose-only effect, or another doubt; inactive = no such curve, though single readings can be large or run the other way.
SMILES,Pf growth 48h,Pf growth 96h,Shiga inhibitor,LmPK inh,CHX counter
CC(=O)Oc1cccc(Nc2ncnc3ccccc23)c1,-11%,39%,.,3%,19*
COC(=O)CN(C#N)c1nc(NCc2ccccc2)nc(OC)n1,9.3µM*,?,4,-3%,5
Cc1ccc(-c2cn3c(=S)[nH]nc3s2)cc1,2%,12%,-9,2.2µM*,-2
Cc1cccnc1CCNC(=O)c1ccc(OC2CCN(Cc3ccccn3)CC2)cc1,14%,-4%,60,-11%,18*
CC(C)N1CCN(CC#Cc2ccccc2)CC1CCO (centres undefined),18%,-11%,14,-4%,10
O=C(Nc1cccs1)Nc1ccccc1Br,78%,?,47*,-2%,30*
Cc1ccc(CNC(=O)c2ccccc2N)cc1,41%,-7%,10,-1%,1
Cc1[nH]c2ccccc2c1-c1csc(N)n1,1%,175%,7,-3%,-3
COCCNC(=O)c1ccc(C)cc1C,12%,12%,-14,2%,6
COc1ccc(OCC(=O)OCC(=O)NC2CCCCC2C)cc1 (centres undefined),-19%,?,.,.,.
CN(CC(=O)Nc1ccc(Cl)c(Cl)c1)Cc1nnc(-c2ccc(F)cc2)o1,-3%,17%,14,0%,19
Cc1ccc(-c2csc(NC(=O)c3ccccc3F)c2C(=O)O)cc1,37%,90%,100*,-4%,39*
CCc1sc(C(=O)NCc2ccccc2)cc1C,46%,20%,35,6%,9
COc1ccc(N2CCN(C(=O)CSc3ccccc3N)CC2)cc1,-17%,.,-3,0%,12*
O=C(NC(Nc1nc2ccc([N+](=O)[O-])cc2s1)(C(F)(F)F)C(F)(F)F)c1ccccc1Cl,1.5µM*,0.93µM*,-9,3%,-4
COc1ccc(C2=NCCn3nc4cc(OC)ccc4c32)cc1,15%,0%,.,.,.
CCOc1ccc(C(=O)N[C@H](C(=O)Nc2cccc(S(=O)(=O)N3CCCCC3)c2)C(C)C)cc1,?,10µM*,-8,1%,-3
O=C(O)C1CCC(NSc2ccccc2[N+](=O)[O-])CC1 (centres undefined),31%,0%,7,3%,-1
O=C(CN(C1CCCCC1)S(=O)(=O)c1ccccc1)NCc1cccnc1,-30%,9.3µM*,2,-5%,6
CCn1c(SCC(=O)NC2CC2)nnc1-c1ccc(F)cc1,16%,17%,-25,-11%,-2
N/C(=N\O)c1ccc(Cl)cc1Cl,36%,0%,-6,-2%,1
O=C(/C=C/c1cccs1)Nc1sc2c(c1C(=O)O)CCCC2,20%,29%,30,-5%,25
CCSC1=NCCN1C(=O)C(C)(C)Oc1ccc(Cl)cc1,?,-77%,-15,-7%,0
COc1ccc(Nc2nc3ccccc3c(=O)[nH]2)cc1,2.1µM*,4.7µM*,-1,-3%,7
N/C(=N\OC(=O)c1ccc(Br)cc1)c1ccncc1,78%,-24%,52*,-25%,45*
SMILES,Pf growth 48h,Pf growth 96h,Shiga inhibitor,LmPK inh,CHX counter
CN1CCN(c2ccc(NC(=O)C(C)(c3ccccc3)c3ccccc3)cc2)CC1,13µM*,?,7,4%,-1
CCCC[n+]1ccn(-c2nc3ccccc3nc2[N-]S(=O)(=O)c2ccccc2)c1,.,15µM*,12,-1%,-4
CNC(=S)NNS(=O)(=O)c1ccc(OC)cc1OC,-4%,-20%,-9,8%,7
CCOc1ccc(N(CC(=O)NC2CCCC(C)C2C)S(=O)(=O)c2c(C)noc2C)cc1 (centres undefined),0%,?,-9,4%,-5
CC12C(=O)N(c3cccc4cccnc34)C(=O)C1C1C=CC2C1 (centres undefined),.,6.6µM*,-17,8%,-4
COc1ccccc1NC(=O)c1cn(C)c(=O)c2cc(OC)c(OC)cc12,22%,8.3µM*,-2,1%,7
COc1ccc(C(=O)COC(=O)C(CCSC)NC(=O)COc2ccccc2)cc1 (centres undefined),20%,-18%,.,.,.
CCOc1ccc(NS(=O)(=O)c2cc(NC(=O)c3ccc(C)cc3)ccc2Cl)cc1,?,?,-14,1%,17*
COc1cc(OC)c2c(-c3ccccc3)cc(=O)oc2c1C(CC(=O)N1CCCC1)c1ccc2c(c1)OCO2 (centres undefined),9.3µM*,?,34,0%,25
COc1ccc(Nc2ncnc3ccc(C)cc23)cc1,?,12µM*,-3,-4%,1
Cc1ccccc1C(=O)Nc1nnc(-c2ccco2)s1,426%,3%,69*,-7%,38*
CN(C)N1C(N)=C(C#N)C(c2ccc(Cl)cc2)C2=C1CCCC2=O (centres undefined),-6%,0.74µM*,-5,-1%,20
O=[N+]([O-])c1cc(Cl)cc(/C=N/Nc2nc3ccccc3s2)c1O,52%,44%,41*,-16%,32*
COc1cccc(C(=O)NCCCNC(=O)c2cccc(OC)c2)c1,8%,-15%,.,1%,2
COc1ccc(CCn2c(C)cc(C(=O)CSc3nc(N)cc(=O)[nH]3)c2C)cc1,?,9.3µM*,-16,4%,-2
CC(NC(=O)c1ccco1)C(=O)N1CCN(c2ccccc2)CC1 (centres undefined),-7%,18%,-21,-11%,-3
COCCN(C(=O)CCC(=O)Nc1cc(C)on1)C(C(=O)NC1CCCC1)c1ccc(C(C)C)cc1 (centres undefined),?,?,-18,-2%,-4
N[C@@H](Cc1ccc(O)c(O)c1)C(=O)O,-3%,3%,.,.,.
CC(C)CC(=O)NC(=S)Nc1ccccc1C(=O)Nc1ccccc1,16%,.,-11,-7%,20
Cc1cccc(N/C(N)=N/c2nc(C(F)(F)F)cc(=O)[nH]2)c1C,4%,9%,-15,1%,7
Cc1cc(NS(=O)(=O)c2ccc(NC(=O)CSc3nc4ncc(Br)cc4[nH]3)cc2)nc(C)n1,?,?,-3,-9%,-2
Cc1ccc(C(C)C)c(OCCn2ccnc2C)c1,?,12µM*,.,-1%,-1
O=C(CNc1ccc(Br)cc1)c1ccc(Br)s1,10%,30%,23,7%,12
Cc1ccc(C(Sc2ccccc2)C(Cn2cncn2)C(=O)c2ccccc2)cc1 (centres undefined),.,9.3µM*,9,1%,3
C=CC[n+]1ccn(-c2nc3ccccc3nc2[N-]S(=O)(=O)c2cccs2)c1,4%,5%,-9,-6%,1
COc1ccc(Oc2c(C=O)c3ccccc3n2C)cc1,21%,-22%,-20,4%,0
CCOc1ccc(CCNC(=O)c2cn(C)c3ccc(S(=O)(=O)N4CCOCC4)cc3c2=O)cc1OCC,12µM*,?,15,5%,1
Cc1cc2c(cc3c(=O)n(CC(=O)NCCCN4CC(C)CC(C)C4)ncn32)s1 (centres undefined),-26%,-28%,3,-1%,-3
